B1: PhoQ; a variant is named by its letters at X, in order, P23837 (parent)
chain: MKKLLRLFFPLSLRVRFLLATAAVVLVLSLAYGMVALIGYSVSFDKTTFRLLRGESNLFYTLAKWENNKLHVELPENIDKQSPTMTLIYDENGQLLWAQRDVPWLMKMIQPDWLKSNGFHEIEADVNDTSLLLSGDHSIQQQLQEVREDDDDAEMTHSVAVNVYPATSRMPKLTIVVVDTIPVELKSSYMVWSWFIYVLSANLLLVIPLLWVAAWWSLRPIEALAKEVRELEEHNRELLNPATTRELTSLVRNLNRLLKSERERYDKYRTTLTDLTHSLKTPLXXLQXXLRSLRSEKMSVSDAEPVMLEQISRISQQIGYYLHRASMRGGTLLSRELHPVAPLLDNLTSALNKVYQRKGVNISLDISPEISFVGEQNDFVEVMGNVLDNACKYCLEFVEISARQTDEHLYIVVEDDGPGIPLSKREVIFDRGQRVDTLRPGQGVGLAVAREITEQYEGKIVAGESMLGGARMEVIFGRQHSAPKDE

The full ranking holds about 140,000 sequences; the median of “enrichment ratio after two sorts for PhoP signalling” is about 0, and the highest 2% start at about 11. For the sample, the highest values were picked, then their nearest neighbours and some sequences at random.

In this experiment the parent is B1. Nature of the experiment: enrichment ratio after two sorts for PhoP signalling (ratio (wild type AVST 3.29)); higher = more functional. The conditions noted are these: with PhoP (E. coli).
Consider AHLI, for which the enrichment ratio stood at 4.17.

As to AADK, the enrichment ratio is at most 0.25.

Regarding ADLA, the enrichment ratio turned out to be 0.619.

Consider FDLI, for which the enrichment ratio was at most 0.25.

For the variant AALI, the enrichment ratio came out at 11.9.

As to KDLI, the enrichment ratio was at most 0.25.

Consider AILI, for which the enrichment ratio was found to be 1.77.

APLI: the enrichment ratio worked out at 0.336.

For ADLT, the enrichment ratio was 11.3.

TDLI: the enrichment ratio worked out at 16.1.

Take ADLI: the enrichment ratio turned out to be 16.8.

Consider AILT, for which the enrichment ratio came out at 6.15.

Turning to WYQF, the enrichment ratio is at most 0.25.

Take EELG: the enrichment ratio is at most 0.25.

Consider IKSA, for which the enrichment ratio was at most 0.25.

For AVVT, the enrichment ratio turned out to be 0.37.

Turning to QMRR, the enrichment ratio is at most 0.25.

On to ILWV, for which the enrichment ratio was at most 0.25.

Take GWVK: the enrichment ratio was at most 0.25.

As to ANLI, the enrichment ratio amounted to 23.1.

Regarding AYLI, the enrichment ratio turned out to be 0.332.

As to ANDK, the enrichment ratio is at most 0.25.

Take PDDN: the enrichment ratio is at most 0.25.

Take VNIK: the enrichment ratio is at most 0.25.

With TWLY, the enrichment ratio was at most 0.25.

Regarding IICF, the enrichment ratio is 0.792.

In the case of TICI, the enrichment ratio was determined as 2.26.

TICA: the enrichment ratio was 12.3.

Consider TICS, for which the enrichment ratio was 13.

TICE: the enrichment ratio is at most 0.25.

As for TICL, the enrichment ratio is 1.53.

In the case of TICV, the enrichment ratio came to 6.14.

For the variant IKEC, the enrichment ratio was at most 0.25.

In the case of LHYP, the enrichment ratio was at most 0.25.

For the variant KVDK, the enrichment ratio was at most 0.25.

On to LNSS, for which the enrichment ratio was at most 0.25.

Take TNSK: the enrichment ratio is at most 0.25.

On to MNSS, for which the enrichment ratio amounted to 0.46.

For TNSI, the enrichment ratio was determined as 15.8.

Take TNSS: the enrichment ratio was determined as 13.1.

GITC: the enrichment ratio worked out at 8.58.

In the case of TNSR, the enrichment ratio is at most 0.25.

As to GISC, the enrichment ratio turned out to be 11.8.

Regarding MNSC, the enrichment ratio is at most 0.25.

Take TNCA: the enrichment ratio amounted to 8.8.

For the variant TNSC, the enrichment ratio was 17.3.

Regarding GIFC, the enrichment ratio was at most 0.25.

Regarding IKVK, the enrichment ratio was at most 0.25.

In the case of LLGD, the enrichment ratio is at most 0.25.

In the case of MVLD, the enrichment ratio was at most 0.25.

RQIY: the enrichment ratio is at most 0.25.

For GQSC, the enrichment ratio is at most 0.25.

For GTSC, the enrichment ratio was at most 0.25.

Consider GNSC, for which the enrichment ratio is 12.1.

On to WNPE, for which the enrichment ratio was at most 0.25.

In the case of EPTS, the enrichment ratio is at most 0.25.

SQPA: the enrichment ratio is at most 0.25.

On to TCCT, for which the enrichment ratio stood at 7.4.

For HELT, the enrichment ratio is at most 0.25.

NECT: the enrichment ratio turned out to be 14.1.

As for EECT, the enrichment ratio is at most 0.25.

Regarding VFCT, the enrichment ratio was at most 0.25.

As to YWCT, the enrichment ratio was at most 0.25.

Consider HECT, for which the enrichment ratio was determined as 26.3.

Regarding VECT, the enrichment ratio came out at 12.

As for IECT, the enrichment ratio turned out to be 16.6.

For the variant HEAT, the enrichment ratio was at most 0.25.

Consider QECT, for which the enrichment ratio came to 6.99.

In the case of IQCT, the enrichment ratio is at most 0.25.

On to REDM, for which the enrichment ratio was at most 0.25.

On to DVPV, for which the enrichment ratio was at most 0.25.

On to MSTY, for which the enrichment ratio amounted to 2.56.

Take SPFN: the enrichment ratio is at most 0.25.

Turning to ACHR, the enrichment ratio was at most 0.25.

On to MCHQ, for which the enrichment ratio is at most 0.25.

On to FMEW, for which the enrichment ratio was at most 0.25.

On to ERFY, for which the enrichment ratio is at most 0.25.

Take LRPR: the enrichment ratio is at most 0.25.

For LISC, the enrichment ratio is at most 0.25.

As to HMCL, the enrichment ratio was 2.41.

On to SEMT, for which the enrichment ratio was 20.

As to QEMT, the enrichment ratio came to 5.12.

As to KYMT, the enrichment ratio is at most 0.25.

Turning to SRMT, the enrichment ratio amounted to 0.372.

As for SPLT, the enrichment ratio was at most 0.25.

As for STLA, the enrichment ratio is 10.9.

For the variant SLMT, the enrichment ratio was at most 0.25.

SIMT: the enrichment ratio came to 7.68.

As to STLT, the enrichment ratio worked out at 12.3.

Regarding SQMT, the enrichment ratio was 22.7.

As to STMT, the enrichment ratio came out at 16.6.

With SWMT, the enrichment ratio was at most 0.25.

Turning to INDV, the enrichment ratio was at most 0.25.

Take LNTQ: the enrichment ratio was at most 0.25.

For PDCH, the enrichment ratio was at most 0.25.

In the case of PGNF, the enrichment ratio was at most 0.25.

DWKT: the enrichment ratio was at most 0.25.

Take EFCG: the enrichment ratio was at most 0.25.

As for KSIH, the enrichment ratio was at most 0.25.

For KPAG, the enrichment ratio was at most 0.25.

In the case of LQSG, the enrichment ratio was at most 0.25.

For EPRQ, the enrichment ratio was at most 0.25.

Turning to TQPT, the enrichment ratio is at most 0.25.

As for WMMI, the enrichment ratio was at most 0.25.

On to IPNH, for which the enrichment ratio was at most 0.25.

In the case of PVYK, the enrichment ratio was at most 0.25.

In the case of SMQM, the enrichment ratio was determined as 20.4.

On to KAQM, for which the enrichment ratio is at most 0.25.

In the case of SGQK, the enrichment ratio is at most 0.25.

FQQM: the enrichment ratio is at most 0.25.

As to TLQM, the enrichment ratio came to 15.4.

Take DWQM: the enrichment ratio is at most 0.25.

Turning to LAQM, the enrichment ratio was at most 0.25.

Take SGQM: the enrichment ratio came to 14.7.

Turning to TQQM, the enrichment ratio is 17.5.

For the variant SMRM, the enrichment ratio was at most 0.25.

In the case of RGQM, the enrichment ratio was at most 0.25.

For SMGM, the enrichment ratio worked out at 5.78.

In the case of IDFL, the enrichment ratio was at most 0.25.

SWLW: the enrichment ratio was at most 0.25.

As to FYKC, the enrichment ratio was at most 0.25.

Consider FEKG, for which the enrichment ratio is at most 0.25.

For DDSK, the enrichment ratio was at most 0.25.

For the variant RTPK, the enrichment ratio was at most 0.25.

Consider TQKM, for which the enrichment ratio is at most 0.25.

In the case of MGAV, the enrichment ratio was found to be 5.2.

On to STQM, for which the enrichment ratio turned out to be 12.8.

FSQM: the enrichment ratio was at most 0.25.

Consider SRQM, for which the enrichment ratio was at most 0.25.

For the variant LTQM, the enrichment ratio is at most 0.25.

For the variant FCQM, the enrichment ratio is at most 0.25.

Turning to KSQM, the enrichment ratio is at most 0.25.

Take TTQM: the enrichment ratio is 12.5.

With SPQM, the enrichment ratio was at most 0.25.

For the variant YTQM, the enrichment ratio was at most 0.25.

On to SCQM, for which the enrichment ratio turned out to be 30.8.

TSQM: the enrichment ratio amounted to 24.

KYQM: the enrichment ratio is at most 0.25.

In the case of RPSF, the enrichment ratio is at most 0.25.

GPMM: the enrichment ratio was at most 0.25.

On to AHKW, for which the enrichment ratio was at most 0.25.

Take PCPS: the enrichment ratio was at most 0.25.

As to AQDI, the enrichment ratio was at most 0.25.

Take SAQM: the enrichment ratio was found to be 8.97.

As to SLQM, the enrichment ratio stood at 7.14.

Regarding SQQM, the enrichment ratio stood at 15.9.

As to HIPP, the enrichment ratio was at most 0.25.

With TDCL, the enrichment ratio turned out to be 1.96.

On to KHNK, for which the enrichment ratio is at most 0.25.

Take YPTR: the enrichment ratio is at most 0.25.

On to YCAA, for which the enrichment ratio was at most 0.25.

Turning to QASG, the enrichment ratio amounted to 17.4.

Regarding QRSG, the enrichment ratio is at most 0.25.

For the variant QGSN, the enrichment ratio is 20.2.

For FFSN, the enrichment ratio is at most 0.25.

On to KASG, for which the enrichment ratio is at most 0.25.

For QRSN, the enrichment ratio was at most 0.25.
